# Pol eta inh-1 = DNA polymerase eta (human) inhibition; actives 1.2% (n = 390,000); Potency, µM (titrated, usually from 114 µM), without a hit: at the highest dose activity change, negative = inhibition, actives largely listed as inhibitors; recombinant Pol eta, fluorescent DNA replication assay; note: % is set by controls: 0 for no effect and ±100 for the full control effect
#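 Pol eta at 10 nM preincubated with compounds 15 min at room temperature; reaction started with fluorescent substrate (50 nM final) and read kinetically at 0 and 10 min.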
# POLI inh = DNA polymerase iota (human) inhibition | Pol iota fluorescent replication assay, 10 min | Potency, µM (top dose mostly 115 µM), for inactives: at the top dose activity, negative = inhibition, usual class: inhibitors | actives 1% (n = 390,000) | AID 588590
#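 Fluorescent replication assay read twice, at 0 min and 10 min after adding 50 nM (final) substrate. Enzyme (10 nM) and compounds were first incubated 15 min at room temperature; enzyme-free buffer wells were negative controls.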
# Pol kappa inh-1 = blocks human DNA polymerase kappa activity; AID 588579; actives 0.53% (n = 400,000); Potency, µM (highest dose often 107 µM), without a hit: at the highest dose activity, negative = inhibition, most hits filed as inhibitors; purified Pol kappa, fluorescent DNA synthesis assay, 10 min; note: % is set by controls: 0 for no effect and ±100 for the full control effect
#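 Kinetic fluorescence readout at 0 and 10 min followed reaction start with substrate at 50 nM final. Beforehand, enzyme (10 nM Pol kappa) stood 15 min with compound at room temperature; buffer-only wells were negative controls.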
# WRN helicase inh-1 = blocks human WRN helicase. Q14191. WRN helicase unwinding, fluorescent forked duplex, kinetic. Potency, µM (top dose mostly 114 µM), for the others: at the highest dose activity change, negative = inhibition, hits mostly inhibitors. actives 0.46% (n = 360,000); note: % is set by controls: 0 for no effect and ±100 for the full control effect; nearly all actives have a fitted effect of over 55% in size
#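 Primary qHTS, 1536-well format. 20 nM WRN + compound, 15 min RT; start with 100 nM forked fluorophore/quencher duplex, 2 mM ATP (final); kinetic read ex 525/em 598 nm.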
# FEN1 inh-1 = blocks human flap endonuclease 1. P39748. Recombinant FEN1 flap cleavage, fluorescence, 15 min. Potency, µM (highest dose often 114 µM), inactives show top-dose activity change, negative = inhibition, actives largely listed as inhibitors. actives 0.35% (n = 390,000). AID 588795; note: % is set by controls: 0 for no effect and ±100 for the full control effect; nearly all actives have a fitted effect of over 65% in size
# Target sequence (P39748 whole entry, looked up): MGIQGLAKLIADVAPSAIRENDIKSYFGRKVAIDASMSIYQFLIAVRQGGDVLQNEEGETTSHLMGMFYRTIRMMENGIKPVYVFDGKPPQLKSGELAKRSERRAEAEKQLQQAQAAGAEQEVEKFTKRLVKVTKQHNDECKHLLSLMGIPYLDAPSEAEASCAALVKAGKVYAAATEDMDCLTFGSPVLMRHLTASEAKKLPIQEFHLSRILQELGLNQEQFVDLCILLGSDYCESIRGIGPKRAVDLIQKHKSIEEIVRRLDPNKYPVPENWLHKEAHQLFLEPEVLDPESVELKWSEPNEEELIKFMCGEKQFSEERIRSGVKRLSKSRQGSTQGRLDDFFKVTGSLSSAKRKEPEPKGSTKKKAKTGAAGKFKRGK
#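 In this screen, 50 nM flap DNA substrate was added to 10 nM FEN1 pretreated with compound for 15 min at room temperature; cleavage was followed with reads at 0 and 15 min, and Hill fitting gave concentration–response parameters.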
# POLB inh = blocks human DNA polymerase beta activity. actives 1.3% (n = 340,000). P06746. Potency, µM (doses to about 114 µM), for the others: at the top dose activity change, negative = inhibition, actives largely listed as inhibitors. Pol beta primer extension/strand displacement, fluorescence kinetic; note: % is set by controls: 0 for no effect and ±100 for the full control effect
#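 Human Pol beta at 10 nM; strand-displacement substrate 50 nM final. Compound exposure 15 min at room temperature before start, reaction 10 min at room temperature.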
# Pol kappa inh-2 = Pol kappa (human) inhibition, cherry-pick confirmation; purified Pol-kappa, fluorescent strand-displacement substrate; actives 76% (n = 920); shares compounds with Pol eta inh-1; Potency, µM, actives largely listed as inhibitors
# Pol eta inh-2 = confirmation of human DNA polymerase eta inhibitors; shares compounds with Pol eta inh-1; Pol eta primer extension, TAMRA/BHQ fluorescence, 10 min; Potency, µM, most hits filed as inhibitors; actives 64% (n = 2,600); AID 720502
# FEN1 inh-2 = FEN1 inhibition, cherry-pick retest; shares compounds with FEN1 inh-1; FEN1 flap cleavage, TAMRA/BHQ2 fluorogenic DNA substrate; Potency, µM, usual class: inhibitors; actives 79% (n = 880); AID 720498; note: nearly all actives have a fitted effect of over 60% in size
# WRN helicase inh-2 = WRN helicase inhibition, cherry-pick retest; Potency, µM (series often up to 57.1 µM), for inactives: top-dose activity, negative = inhibition, most hits filed as inhibitors; WRN helicase DNA unwinding, fluorescence kinetic; actives 63% (n = 610); shares compounds with WRN helicase inh-1; note: nearly all actives have a fitted effect of over 65% in size
# TO DNA binding = binds DNA, flagged in WRN inhibitor counterscreen; Potency, µM (top dose mostly 57.1 µM), for the others: at the top dose activity change, negative = inhibition, hits mostly inhibitors; shares compounds with WRN helicase inh-1; actives 10% (n = 610); thiazole orange DNA binding displacement, fluorescence;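 note: drop in dye fluorescence marks compound binding to DNA; % is set by controls: 0 for no effect and ±100 for the full control effect; nearly all actives have a fitted effect of over 60% in size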
# BLM counter = BLM helicase inhibition, WRN selectivity check; shares compounds with WRN helicase inh-1; Recombinant BLM helicase DNA unwinding, red fluorescence; Potency, µM (doses to about 57.1 µM), for inactives: top-dose activity change, negative = inhibition, most hits filed as inhibitors; actives 60% (n = 610); note: nearly all actives have a fitted effect of over 60% in size
# An asterisk follows results filed as active; ? = inconclusive; / = not tested or not shown; [ ] = remark or other dose. Sampled rows, rich in hits. Any-hit rate of the full collection: about 2.4%. Calls come from the whole dose curve; as a rule, active = well fitted curve in the direction sought with a large enough effect; inconclusive = small, poorly fitted or top-dose-only effect, or another doubt; inactive = no such curve, though single readings can be large; an effect the other way counts as inactive or inconclusive. Potency is the fitted concentration of half-maximal effect.
SMILES,Pol eta inh-1,POLI inh,Pol kappa inh-1,WRN helicase inh-1,FEN1 inh-1,POLB inh,Pol eta inh-2,others
N[C@@H](Cc1cc(I)c(O)c(I)c1)C(=O)O,40µM*,32µM*,50µM*,?,7.9µM*,31%,30*,FEN1 inh-2=60*
CN1CC[C@@]2(c3cccc(O)c3)Cc3nc4ccccc4cc3C[C@H]2C1,/,/,-4%[19.4 µM],/,/,/,/,
N[C@@H](Cc1cc(Br)c(O)c(Br)c1)C(=O)O,/,/,/,/,/,22µM*,/,
Nc1nonc1C(=O)N/N=C/c1ccc([N+](=O)[O-])o1,20µM*,32µM*,?,?,-26%,?,?,
Cc1ccc(NC(=O)COC(=O)/C=C/c2ccco2)cc1S(=O)(=O)N(C)C,16µM*,?,-44%,-26%,13%,?,/,
O=C1NC(=O)N(Cc2ccccc2)C(=O)/C1=C/c1cnn(-c2ccccc2)c1,/,/,/,/,/,-24%,/,
Cc1cc(C=C(C#N)C#N)ccc1N1CCCC1,-7%,89µM*,-16%,-24%[57.1 µM],?,10%,/,FEN1 inh-2=76*
C[N+]1([O-])CCC[C@@H]1c1cccnc1 (stereo not given in full),/,/,7%[19.4 µM],/,/,/,/,
Cn1ncc2c(NCc3ccco3)ncnc21,/,?,11%,/,0%,/,/,
CC(=O)Nc1ccc(OC(=O)N2CCN(/[N+]([O-])=N/Oc3ccc([N+](=O)[O-])cc3[N+](=O)[O-])CC2)cc1,/,?,5%,/,?,/,/,
Cc1c(C(c2ccc(F)cc2)c2c(O)c3ccccc3oc2=O)c(=O)n(-c2ccccc2)n1C (stereo not given),-16%,-19%,-9%,-1%,13%,0%,/,
Cn1c(O)c(/C=C2\C=c3ccccc3=NC2=O)c(=O)n(C)c1=O,-7%,?,12%,5%,0%,39%,/,
CN1C(=O)NC(=O)[C@]2(Cc3ccccc3N3CCN(c4ccccc4)CC32)C1=O (stereo not given in full),-6%,?,-11%,-31%,-8%,4%,/,
COc1ccc(N2C(=O)NC(=O)/C(=C\c3ccc([N+](=O)[O-])s3)C2=O)cc1,18µM*,?,50µM*,25µM*,?,?,27*,FEN1 inh-2=9.5*;WRN helicase inh-2=22µM*;TO DNA binding=-17%;BLM counter=-22%
NCCc1cc(O)c(O)cc1O,56µM*,1.4µM*,0.71µM*,?,25µM*,/,67*,FEN1 inh-2=?
C=CCOc1ccc(CC2C(=O)N(C)C(=O)N(C)C2=O)cc1,16µM*,?,-16%,-7%[11.6 µM],3%,?,/,
C=CCN1C(=O)/C(=C/c2cccs2)C(=O)NC1=S,?,?,-23%,0.47µM*,-8%,79µM*,?,WRN helicase inh-2=-17%;TO DNA binding=2%;BLM counter=?
Cc1ccccc1N1C(=O)NC(=O)/C(=C\c2ccc3c(c2)CCCN3Cc2ccccc2)C1=O,20µM*,?,-29%,13µM*,-36%,25µM*,?,WRN helicase inh-2=?;TO DNA binding=7%;BLM counter=24µM*
COc1ccc(N2C(=O)NC(=O)/C(=C/c3ccc([N+](=O)[O-])s3)C2=O)cc1,8.9µM*,54%,18µM*,50µM*,?,?,30*,FEN1 inh-2=19*;WRN helicase inh-2=19µM*;TO DNA binding=?;BLM counter=22µM*
Oc1ccc(Cl)cc1Sc1cc(Cl)ccc1O,-3%,?,-22%,?,-25%,/,/,
Cc1cc(/C=C2\C(=O)NC(=O)N(c3ccc(F)cc3)C2=O)c(C)n1-c1ccc(C(=O)O)cc1,?,?,-18%,-13%[11.6 µM],-6%,15%,/,
COCCCNC(=O)c1c(NC(=O)c2ccco2)n(Cc2ccccc2)c2nc3ccccc3nc12,?,3.2µM*,-27%,?,-13%,10%,/,
COc1ccccc1N1C(=O)NC(=O)/C(=C/c2ccc([N+](=O)[O-])s2)C1=O,18µM*,?,40µM*,35µM*,45µM*,?,38*,FEN1 inh-2=11*
CCN1CC2(OC(=O)c3ccccc3NC(C)=O)CCC(OC)[C@]34C1[C@H](CC23)[C@@]1(O)C[C@H](OC)[C@H]2CC4C1(O)[C@H]2OC (stereo not given in full),/,/,15%[60.1 µM],/,/,/,/,
Cc1cc(C)cc(C(=O)OC2C[C@H]3CC[C@@H](C2)N3C)c1 (stereo not given in full),/,/,-7%[19.4 µM],/,/,/,/,
SMILES,Pol eta inh-1,POLI inh,Pol kappa inh-1,WRN helicase inh-1,FEN1 inh-1,POLB inh,Pol eta inh-2,others
C=CCN1C(=O)/C(=C/c2ccc(N3CCOCC3)o2)C(=O)NC1=S,-17%,?,-18%,-12%,-4%,?,/,
Cn1cccc1/C=C1\C(=O)NC(=O)N(Cc2ccccc2Cl)C1=O,28µM*,20µM*,32µM*,40µM*,?,-27%,67*,WRN helicase inh-2=?;TO DNA binding=-15%;BLM counter=17µM*
C[C@H](N)Cc1c[nH]c2ccc(OCc3cccs3)cc12,/,/,-11%[19.4 µM],/,/,/,/,
C[C@H]1COC2=C1C(=O)C(=O)c1c2ccc2c1CCCC2(C)C,35µM*,22µM*,?,?,?,22µM*,/,
CC(N)C(=O)NCC(=O)NC1CSSCC(C(=O)O)NC(=O)C(CO)NC(=O)C(C(C)O)NC(=O)C(Cc2ccccc2)NC(=O)C(C(C)O)NC(=O)C(CCCCN)NC(=O)C(Cc2c[nH]c3ccccc23)NC(=O)C(Cc2ccccc2)NC(=O)C(Cc2ccccc2)NC(=O)C(CC(N)=O)NC(=O)C(CCCCN)NC1=O (stereo not given),/,/,1%[19.4 µM],/,/,/,/,
CCOP(=O)(C1=C(O)C(=O)C(C(C)(C)C)=CC1=O)c1ccccc1 (stereo not given),-5%,32µM*,-8%,?,-19%,-11%,/,
